Consider five compounds from PubChem BioAssay.

The test system of test [1] is Wnt5a (protein binding on small-molecule microarray). The experiment in a line: Wnt5a binders on small-molecule microarray, primary screen, biophysical, 635/667 nm fluorescence (AID 1142).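 Note: fluorescence read at 667 nm with signal to noise per printed feature.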 The settings on record: 635 nm fluorescence, higher = more signal.
A short description of test [2]: cell viability in Huh7 cells, primary screen, cytotoxicity control for HCV replication inhibitor project, CellTiter-Glo luminescence, basal, 48 h (AID 1143).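 Note: Huh7 hepatoma cells carrying a hepatitis C replication reporter with no stimulus; test concentration not given here.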 The settings on record: Huh7 HCV replicon, higher = more signal, called active from +8 up or from −8 down. (Cellular ATP, detected with luciferase, serves as a proxy for viable cell number.)
Test [3] can be described thus: P. aeruginosa biofilm formation inhibitors, primary screen, PAO1 strain, BacTiter-Glo luminescence, LB-PBS (AID 1144). The settings on record: 12 h, higher = more signal.
Test [4] is described as follows: CREB reporter modulators without forskolin, primary screen, cell-based, PC12, CRE-LacZ reporter, unstimulated (AID 1145). Particulars: no forskolin, luminescence, 4.5 h, higher = more signal, called active from +8 up or from −8 down.
Test [5] is described as follows: CREB reporter modulators under forskolin, primary screen, cell-based, PC12, CRE-LacZ reporter, forskolin-stimulated (AID 1146).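 Note: PC12 cells with 6xCRE LacZ reporter stimulated by forskolin 10 µM; beta-galactosidase reporter signal reflecting CREB driven transcription.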 The settings on record: luminescence, 4.5 h, higher = more signal, called active from +8 up or from −8 down.
The target of test [6] is Streptavidin (Streptomyces avidinii) (UniProt P22629). Nature of the test: streptavidin binders on small-molecule microarray, primary screen, artefact control for SMM compound annotation, biophysical, 635/667 nm fluorescence (AID 1147).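 Note: signal reflects streptavidin binding to arrayed compounds as a control protein.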 Particulars: streptavidin binding, higher = more signal.
Chain of Streptavidin (Streptomyces avidinii) (P22629 whole entry, looked up): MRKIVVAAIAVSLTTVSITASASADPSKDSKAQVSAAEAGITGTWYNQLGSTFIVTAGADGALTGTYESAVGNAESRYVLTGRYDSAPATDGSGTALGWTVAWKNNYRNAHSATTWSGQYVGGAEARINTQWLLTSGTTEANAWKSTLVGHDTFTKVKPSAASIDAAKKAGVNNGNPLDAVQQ
Test [7] in a line: small-molecule binders of probe aInhba, primary screen, biochemical, small-molecule microarray, 635/667 nm fluorescence (AID 1148).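 Note: score merges 667nm spot fluorescence with signal-to-noise for antibody binding to printed compounds.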 Particulars: higher = more signal.
In test [8] the target is Torsin-1A (Homo sapiens) (UniProt O14656). Nature of the test: torsin A binders from cell lysate, primary screen, small-molecule microarray, wild-type, 635/667 nm (AID 1149). Particulars: COS7 hTOR1A-WT lysate, 635 nm fluorescence, higher = more signal.
Chain of Torsin-1A (Homo sapiens) (O14656 whole entry, looked up): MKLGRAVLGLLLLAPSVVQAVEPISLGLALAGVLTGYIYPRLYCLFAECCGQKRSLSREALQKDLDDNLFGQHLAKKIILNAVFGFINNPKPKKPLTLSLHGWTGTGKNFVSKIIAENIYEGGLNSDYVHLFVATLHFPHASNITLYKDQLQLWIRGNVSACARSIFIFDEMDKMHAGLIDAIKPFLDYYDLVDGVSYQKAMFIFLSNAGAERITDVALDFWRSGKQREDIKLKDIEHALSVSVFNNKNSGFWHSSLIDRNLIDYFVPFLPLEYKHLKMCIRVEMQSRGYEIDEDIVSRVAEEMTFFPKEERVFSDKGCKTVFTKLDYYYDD
For test [9] the target is unchanged. The experiment in a line: small-molecule binders of mutant TOR1A in lysate, primary screen, cell lysate, small-molecule microarray, COS7 lysate, 635/667 nm fluorescence (AID 1150).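 Note: score pools 667 nm emission and signal to noise measuring lysate protein binding.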 The settings on record: COS7 hTOR1A mutant lysate, 635 nm fluorescence, higher = more signal.
The subject of test [10] is Sonic hedgehog protein (Shh). The experiment in a line: small-molecule binders of Shh protein, primary screen, biochemical, small-molecule microarray, 635/667 nm fluorescence (AID 1151).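 Note: Shh protein binding to compounds spotted on small-molecule microarray slides; score combines spot fluorescence intensity with signal-to-noise across triplicate slides.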 The settings on record: small-molecule microarray binding, 635 nm fluorescence; higher = more signal.
Test [11] in a line: E. coli DRC41 culture turbidity changes, primary screen, E. coli filamentation inducer project, strain DRC41, OD650, 48 h (AID 1152).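 Note: E. coli MC1000 strain DRC41 lacking acrAB efflux pump and sulA.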 Particulars: E. coli DRC41 (acrAB sulA), higher = more signal, called active from +8 up or from −8 down.
A short description of test [12]: small-molecule binders of probe aLefty1, primary screen, biochemical, small-molecule microarray, 635/667 nm fluorescence (AID 1153).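 Note: score merges spot fluorescence with signal-to-noise ratio from the scanned slide images.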 The settings on record: higher = more signal.
A short description of test [13]: PSAC antagonists in infected red cells, primary screen, cell-based, P. falciparum Indochina, OD700, 1 h (AID 1154). The settings on record: P. falciparum Indochina infected RBC osmotic lysis, higher = more signal, called active from +8 up or from −8 down.
Test [14] in a line: PSAC antagonists in infected red cells, primary screen, cell-based, P. falciparum Indochina, OD700, 2 h (AID 1155).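 Note: lysis reports solute entry through the parasite surface anion channel PSAC; channel blockers reduce lysis of infected cells.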 Particulars: P. falciparum Indochina infected erythrocytes, osmotic lysis OD700; higher = more signal, called active from +8 up or from −8 down.
A short description of test [15]: osmotic lysis modulators in infected erythrocytes, primary screen, PSAC antagonist project, cell-based, P. falciparum Indochina, OD700, 3 h (AID 1156). Particulars: higher = more signal, called active from +8 up or from −8 down.
The nature of test [16]: PSAC antagonists in infected red cells, primary screen, cell-based, P. falciparum Indochina, OD700, 18 h (AID 1157). The settings on record: P. falciparum Indochina infected erythrocytes, osmotic lysis OD700, 18 h; higher = more signal, called active from +8 up or from −8 down.
Test [17] in a line: modulators of S6 phosphorylation in cells, primary screen, cell-based, A549, cytoblot, luminescence, serum-stimulated (AID 1158).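 Note: serum-stimulated A549 lung adenocarcinoma cells; signal is phosphorylated S6 detected by cytoblot immunostaining with HRP secondary.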 The settings on record: A549 phospho-S6 cytoblot, 5 h, higher = more signal.
The target of test [18] is NADPH oxidase 2 (Homo sapiens) (UniProt P04839). Nature of the test: NOX2-dependent H2O2 signal modulators, primary screen, NOX inhibitor project, cell-based, HEK293-NOX2, PMA-stimulated, Amplex Red fluorescence (AID 1159). Note: test concentration not given here. The settings on record: 45 min, higher = more signal, called active from +8 up or from −8 down.
Chain of NADPH oxidase 2 (Homo sapiens) (P04839 whole entry, looked up): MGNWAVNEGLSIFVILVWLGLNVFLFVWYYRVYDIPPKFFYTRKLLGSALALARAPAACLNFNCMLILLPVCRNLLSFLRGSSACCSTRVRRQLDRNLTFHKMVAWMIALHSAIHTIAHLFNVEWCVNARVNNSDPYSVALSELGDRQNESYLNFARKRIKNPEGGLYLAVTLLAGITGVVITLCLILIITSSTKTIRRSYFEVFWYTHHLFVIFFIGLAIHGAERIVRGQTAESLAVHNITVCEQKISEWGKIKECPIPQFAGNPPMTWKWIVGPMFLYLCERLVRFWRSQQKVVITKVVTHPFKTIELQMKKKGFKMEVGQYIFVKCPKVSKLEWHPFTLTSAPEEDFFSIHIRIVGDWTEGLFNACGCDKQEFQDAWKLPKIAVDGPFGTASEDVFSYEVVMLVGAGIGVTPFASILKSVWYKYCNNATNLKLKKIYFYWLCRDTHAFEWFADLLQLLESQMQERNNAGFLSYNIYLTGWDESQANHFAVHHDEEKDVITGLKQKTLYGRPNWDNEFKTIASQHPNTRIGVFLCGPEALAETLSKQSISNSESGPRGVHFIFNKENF
Test [19] deals with NADPH oxidase 4 (Homo sapiens) (UniProt Q9NPH5). The experiment in a line: NOX4-dependent H2O2 signal modulators, primary screen, NOX inhibitor project, cell-based, HEK293-NOX4, tetracycline-induced, Amplex Red fluorescence (AID 1160). Particulars: 45 min, higher = more signal, called active from +8 up or from −8 down.
Chain of NADPH oxidase 4 (Homo sapiens) (Q9NPH5 whole entry, looked up): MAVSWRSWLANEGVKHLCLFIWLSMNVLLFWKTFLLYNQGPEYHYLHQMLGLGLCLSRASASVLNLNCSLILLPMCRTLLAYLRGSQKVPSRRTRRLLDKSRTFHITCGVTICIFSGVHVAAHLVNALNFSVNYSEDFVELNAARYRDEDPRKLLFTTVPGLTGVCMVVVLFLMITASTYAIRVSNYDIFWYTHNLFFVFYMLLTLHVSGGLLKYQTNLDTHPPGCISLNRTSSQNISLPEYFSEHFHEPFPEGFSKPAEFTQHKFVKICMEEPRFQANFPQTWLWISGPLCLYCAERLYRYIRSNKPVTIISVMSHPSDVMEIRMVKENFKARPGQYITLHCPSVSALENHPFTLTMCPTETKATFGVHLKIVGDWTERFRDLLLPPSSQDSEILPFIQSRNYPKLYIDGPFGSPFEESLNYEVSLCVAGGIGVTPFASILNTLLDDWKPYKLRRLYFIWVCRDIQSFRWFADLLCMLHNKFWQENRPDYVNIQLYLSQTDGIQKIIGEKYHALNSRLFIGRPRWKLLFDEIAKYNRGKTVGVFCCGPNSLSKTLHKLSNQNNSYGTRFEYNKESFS
The target of test [20] is NADPH oxidase 5 (Homo sapiens) (UniProt Q96PH1). The experiment in a line: NOX5-dependent H2O2 signal modulators, primary screen, NOX inhibitor project, cell-based, HEK293-NOX5, Amplex Red fluorescence (AID 1161). The settings on record: HEK293-NOX5, ionomycin, 45 min, higher = more signal.
Chain of NADPH oxidase 5 (Homo sapiens) (Q96PH1 whole entry, looked up): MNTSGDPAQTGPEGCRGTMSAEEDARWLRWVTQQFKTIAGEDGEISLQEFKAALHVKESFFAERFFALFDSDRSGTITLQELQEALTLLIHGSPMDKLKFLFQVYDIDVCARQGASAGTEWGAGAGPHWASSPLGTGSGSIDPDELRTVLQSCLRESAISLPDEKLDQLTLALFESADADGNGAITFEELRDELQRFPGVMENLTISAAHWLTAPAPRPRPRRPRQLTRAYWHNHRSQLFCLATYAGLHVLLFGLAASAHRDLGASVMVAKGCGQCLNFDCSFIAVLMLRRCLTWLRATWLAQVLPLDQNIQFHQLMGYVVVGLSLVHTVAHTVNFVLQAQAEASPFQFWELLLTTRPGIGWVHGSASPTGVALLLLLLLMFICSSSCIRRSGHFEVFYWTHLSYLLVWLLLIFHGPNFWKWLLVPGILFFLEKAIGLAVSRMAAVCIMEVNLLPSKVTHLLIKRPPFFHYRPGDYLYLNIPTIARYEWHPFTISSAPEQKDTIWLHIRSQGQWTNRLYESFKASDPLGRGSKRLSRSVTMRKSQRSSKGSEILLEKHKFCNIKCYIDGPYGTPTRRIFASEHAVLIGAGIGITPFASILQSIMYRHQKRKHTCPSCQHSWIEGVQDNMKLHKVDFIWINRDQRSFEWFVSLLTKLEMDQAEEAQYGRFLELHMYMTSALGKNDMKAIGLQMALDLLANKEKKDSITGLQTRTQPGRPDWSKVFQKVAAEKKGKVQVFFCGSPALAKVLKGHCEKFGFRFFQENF

Activity calls are given as the source filed them. Unless noted, the rule behind the calls is not given here.

For the compound `CN(C)C(=O)[C@@]1(Cc2ccccc2)N=C(c2ccc(OCCCO)cc2)O[C@H]1c1ccccc1CN=[N+]=[N-]`, the composite z-score in [1] was 1.45; in test [6] it was 1.5; in test [7] it was 0.696; in the test with Torsin-1A (Homo sapiens) [8] it was 0.526; with Torsin-1A (Homo sapiens) [9], 1.79; in test [10], -0.122. The compound further yielded a composite z-score in [12] of 0.981. Moreover, the z-score in [2] is -2.26 (inactive); in test [3], 0.456 (inactive); in test [4], 0.974 (inactive); in test [5], -0.55 (inactive); in [11], 0.374 (inactive); in test [13], 14.9 (active). Moreover, the z-score in [14] was 1.15 (inactive); in test [15] it was 0.882 (inactive); in test [16], 0.0009 (inactive); in test [17], -0.474; in [18], -1.75 (inactive); in [19] it was 1.17 (inactive). Also, the z-score in test [20] came out at 0.163.

For `CCCC[C@@H](O)C1=C(C)C[C@H]2C(=O)N(Cc3ccccc3)C(=O)[C@H]2[C@H]1CO`, the composite z-score in test [1] was -0.0299; in [6] it was -0.451; in test [7] it was -0.0986; in the test with Torsin-1A (Homo sapiens) [8], 0.149; with Torsin-1A (Homo sapiens) [9] it was -0.21; in test [10] it was 0.572. The same compound had a composite z-score in [12] of 0.0736. Also, the z-score in test [2] was -0.295 (inactive); in test [3], -0.665 (inactive); in [4] it was 1.29 (inactive); in [5], 0.342 (inactive); in [11], 0.969 (inactive); in test [13], 2.44 (inactive). Besides, the z-score is -0.252 (inactive) in test [14]; -0.347 (inactive) in test [15]; 0.206 (inactive) in test [16]; 0.431 in [17]; -0.789 (inactive) in test [18]; 0.358 (inactive) in [19]. The compound also returned a z-score in [20] of -0.0632.

For the compound `O=C1C[C@@H](O)[C@@H](O)[C@@H]2[C@@H]3C(=O)N(c4ccc(F)cc4F)C(=O)[C@@H]3CC[C@@H]12`, the composite z-score was -0.0711 in test [1]; 0.254 in [6]; -0.0887 in test [7]; 0.243 with Torsin-1A (Homo sapiens) [8]; 0.149 with Torsin-1A (Homo sapiens) [9]; 0.786 in test [10]. Further, the composite z-score in [12] is -0.101. The z-score is 0.988 (inactive) in [2]; -0.356 (inactive) in test [3]; 0.792 (inactive) in test [4]; -0.0611 (inactive) in [5]; -0.349 (inactive) in test [11]; -0.571 (inactive) in [13]. Also, the z-score in [14] was -0.0709 (inactive); in test [15] it was -0.659 (inactive); in test [16], -0.408 (inactive); in [17], -0.0159; in test [18], -2.64 (inactive); in [19], 0.473 (inactive). The compound also had a z-score in test [20] of -0.457.

`O=C1[C@H]2[C@H]3[C@H](O)[C@H](O)CC(=NO[C@@H]4O[C@H](CO)[C@@H](O)[C@H](O)[C@H]4O)[C@H]3CC[C@H]2C(=O)N1Cc1ccccc1`: the composite z-score in test [1] was 0.927; in [6] it was 0.001; in [7] it was -0.0736; in the test with Torsin-1A (Homo sapiens) [8], 0.717; with Torsin-1A (Homo sapiens) [9] it was 0.0309; in test [10], 0.439. The compound further yielded a composite z-score in test [12] of 0.0068. In addition, the z-score was -0.871 (inactive) in test [2]; 0.641 (inactive) in test [3]; -0.474 (inactive) in test [4]; -0.0615 (inactive) in test [5]; -0.906 (inactive) in [11]; 5.53 (inactive) in [13]. For the same compound, the z-score in [14] was 0.117 (inactive); in test [15], -0.19 (inactive); in [16], -0.801 (inactive); in test [17], 0.705; in test [18], -2.63 (inactive); in test [19] it was 0.587 (inactive). In addition, the z-score in test [20] came out at 0.353.

For the compound `CC(C)C[C@@H]1NC(=O)[C@H]2C[C@@H](C(=O)NCCCCCCN(C)C)[C@@H](c3cccc(OCCO)c3)N2C1=O`, the composite z-score was 0.726 in test [1]; -0.305 in test [6]; -0.0317 in test [7]; 1.22 with Torsin-1A (Homo sapiens) [8]; 1.32 in the test with Torsin-1A (Homo sapiens) [9]; 2.13 in test [10]. In test [12], this compound came in with a composite z-score of 0.0816. Also, the z-score was 0.069 (inactive) in [2]; -0.402 (inactive) in test [3]; 0.0124 (inactive) in test [4]; -0.995 (inactive) in test [5]; -0.054 (inactive) in [11]; 4.3 (inactive) in test [13]. In addition, the z-score in [14] was 0.594 (inactive); in test [15], 1.04 (inactive); in test [16], 0.154 (inactive); in test [17] it was 0.0695; in test [18] it was 1.77 (inactive); in test [19] it was 1.07 (inactive). In test [20], the z-score was found to be 1.84.
